In the supplement of paper PMC8699584 one finds cell viability data, which are given here for 34 molecules.

Values joined by “and” are separate entries in the source; they are usually repeats but may differ in a detail not shown here. Equal values may be shown once. Where a name gives a salt, the structure may show the parent alone. ± gives the standard deviation of the averaged measurements.

For experiment [1], the system named is Molm13. As to the kind of experiment: cell viability relative to DMSO control (bortezomib = 0%); higher = less growth inhibition. As to conditions: 10 nM; 72 h. A digest of the protocol: (§1)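 In duplicate runs, a library of 679 approved and investigational compounds in 384-well plates received acute myeloid leukemia cells at 1000 cells per well in 50 µL, with each compound at a single 10 nM dose for 72 h. CellTiter-Glo luminescence, read on an EnVision reader, served as the viability measure. Each plate was normalized by linear regression between DMSO-treated cells (100%) and positive-control-treated cells (0%).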

Experiment [2] deals with Mv4-11. The description is as above. As to conditions: 10 nM; 72 h. The essentials: as §1

As to `O=C(O)c1c[nH]c2c(ccc3ccccc32)c1=O`, the values for the cell viability in experiment [1] and in experiment [2] were 87 ± 11% and 106 ± 6.8%, respectively.

`Cc1ccc(NC(=O)c2ccc(CN3CCN(C)CC3)cc2)cc1Nc1nccc(-c2cccnc2)n1` [Imatinib Mesylate (STI571)]: the cell viability in experiment [1] is 105 ± 13%; in experiment [2], 106 ± 7.4%.

As for `Cc1cc(Nc2ncnc3ccc(NC4=NC(C)(C)CO4)cc23)ccc1Oc1ccn2ncnc2c1` [Irbinitinib(ARRY-380; ONT-380)], the results for the cell viability in experiment [1] and in experiment [2] were 103 ± 17% and 112 ± 8.3%, respectively.

Regarding `CN1C/C=C/CCOc2cccc(c2)-c2ccnc(n2)Nc2cccc(c2)C1`, the cell viability in experiment [1] is 86.77 ± 0.29%; in experiment [2] it was 102 ± 22%.

Regarding `O=C(Nc1cc(Oc2cc(F)c(NC(=O)C3(C(=O)Nc4ccc(F)cc4)CC3)cc2F)ccn1)C1CC1` [Altiratinib(DCC2701)], the cell viability in experiment [1] came to 106 ± 12%; in experiment [2], 120 ± 8.4%.

In the case of `N#C/C(=C\c1ccc(O)c(O)c1)C(=O)Nc1ccccc1`, the cell viability was 106 ± 6.4% in experiment [1] and 115 ± 17% in experiment [2].

Take `N#CC(c1ccnc(NCCc2cccnc2)n1)c1nc2ccccc2s1` (stereo not drawn): the cell viability in experiment [1] turned out to be 105 ± 26%; in experiment [2], 109 ± 28%.

In the case of `COc1cc(-c2cc(-c3ccc(N4CCNCC4)cc3)cnc2C)cc(OC)c1OC`, the results for the cell viability in experiment [1] and in experiment [2] were 111 ± 5.7% and 107 ± 3.6%, respectively.

For `CN(C)C(=O)c1cc2cnc(Nc3ccc(N4CCNCC4)cn3)nc2n1C1CCCC1`, the cell viability in experiment [1] and in experiment [2] was 113 ± 12% each time.

As for `Cc1cncc2cccc(S(=O)(=O)N3CCCN(C(=O)CN)C[C@@H]3C)c12` [(S)-Glycyl-H-1152 (hydrochloride)], the cell viability in experiment [1] is 110 ± 9.1%; in experiment [2] it was 97.4 ± 11%.

In the case of `C[N+](C)(C)CC(=O)O` [Betaine hydrochloride], the cell viability in experiment [1] came to 86.4 ± 9.4%; in experiment [2] it was 101 ± 9.6%.

As to `Oc1ccc(-c2nc(-c3ccc(F)cc3)c(-c3ccncc3)[nH]2)cc1`, the cell viability is 94% and 105% in experiment [1]; 104% and 106% in experiment [2].

On to `CCS(=O)(=O)N1CC(CC#N)(n2cc(-c3ncnc4[nH]ccc34)cn2)C1` [Baricitinib†(Phosphate)], for which the cell viability in experiment [1] worked out at 112 ± 13%; in experiment [2] it was 115 ± 5.4%.

Consider `O=C(Nc1cccc(Nc2ncc(Br)c(NCCc3cnc[nH]3)n2)c1)N1CCCC1`, for which the cell viability stood at 73 ± 3.7% in experiment [1] and 81.16 ± 0.49% in experiment [2].

For `O=C(O)c1cc(NCc2cc(O)ccc2O)ccc1O` [Lavendustin C], the cell viability in experiment [1] was found to be 111 ± 13%; in experiment [2], 104 ± 1.9%.

As to `Cc1c(NC(=O)OC[C@@H]2COCCN2)cn2ncnc(Nc3ccc4c(cnn4Cc4cccc(F)c4)c3)c12`, the cell viability in experiment [1] was found to be 105 ± 8%; in experiment [2], 112 ± 11%.

For `CNC(=O)c1ccccc1Oc1nc(Nc2cc(OC)c(OC)c(OC)c2)ncc1Br`, the figures for the cell viability in experiment [1] and in experiment [2] were 98.7 ± 26% and 107 ± 11%, respectively.

With `O=C1NCCCc2c1oc1ccc(O)cc21`, the cell viability in experiment [1] was 107 ± 1.9%; in experiment [2], 104 ± 3.1%.

Take `O=C(O)CCC(=O)Nc1ccc(Br)cn1` [Bikinin]: the cell viability in experiment [1] came to 92.5 ± 2.2%; in experiment [2], 99.9 ± 1.9%.

As to `O=S(=O)(NCCNC/C=C/c1ccc(Br)cc1)c1cccc2cnccc12` [H-89 (hydrochloride)], the cell viability in experiment [1] was determined as 114 ± 19%; in experiment [2], 109 ± 5.8%.

On to `CCN(CC)CCNC(=O)c1c(C)[nH]c(/C=C2\C(=O)Nc3ccc(F)cc32)c1C` [Sunitinib], for which the cell viability is 111 ± 26% in experiment [1] and 117 ± 4.9% in experiment [2].

With `CO[C@@H](C(=O)N1Cc2[nH]nc(NC(=O)c3ccc(N4CCN(C)CC4)cc3)c2C1)c1ccccc1`, the cell viability stood at 95.2 ± 34% in experiment [1] and 100 ± 3.8% in experiment [2].

In the case of `O=C(Nc1nc2ccc(NC(=O)C34CC5CC(CC(C5)C3)C4)cc2s1)c1ccccc1`, the cell viability in experiment [1] was found to be 117 ± 12%; in experiment [2], 101 ± 8.4%.

Turning to `C[C@H]1[C@H](C)CC[C@]2(C(=O)O)CC[C@]3(C)C(=CC[C@@H]4[C@@]5(C)C[C@@H](O)[C@H](O)[C@@](C)(CO)[C@@H]5CC[C@]43C)[C@H]12` [Asiatic acid], the cell viability in experiment [1] is 107 ± 22%; in experiment [2], 103 ± 4.2%.

`Nc1nc2cc(-c3ccc4ncc(C(=O)N5CCOCC5)n4c3)ccc2o1`: the cell viability in experiment [1] was 98.5 ± 2.2%; in experiment [2] it was 105 ± 16%.

For the molecule `N=C(N)NC(=N)NCCc1ccccc1` [Phenformin hydrochloride], the cell viability in experiment [1] came out at 91.3 ± 30%; in experiment [2] it was 107 ± 19%.

As to `CNC(=O)c1cc(Oc2ccc(NC(=O)c3cccc(C(F)(F)F)c3)cc2)ccn1`, the figures for the cell viability in experiment [1] and in experiment [2] were 96.3 ± 16% and 103 ± 4.9%, respectively.

Take `CCCS(=O)(=O)Nc1ccc(F)c(C(=O)c2c[nH]c3ncc(-c4ccc(Cl)cc4)cc23)c1F` [Vemurafenib (PLX4032, RG7204)]: the cell viability in experiment [1] turned out to be 101 ± 7%; in experiment [2] it was 105 ± 1.1%.

For the molecule `CCCCNc1ncc(C(=O)NCc2ccc(-n3ccnc3)cc2)c(NC2CCC(O)CC2)n1` (stereo not drawn), the cell viability worked out at 103 ± 5.1% in experiment [1] and 115.2 ± 0.28% in experiment [2].

Take `COc1cc2ncnc(Oc3cccc(NC(=O)Nc4cc(C(C)(C)C(F)(F)F)on4)c3)c2cc1OC`: the cell viability amounted to 115 ± 3.7% in experiment [1] and 113 ± 17% in experiment [2].

Turning to `CCS(=O)(=O)N1CC(CC#N)(n2cc(-c3ncnc4[nH]ccc34)cn2)C1`, the cell viability in experiment [1] is 122 ± 31%; in experiment [2] it was 105 ± 8.7%.

As to `CN1C(=O)C(Cc2c[nH]c3ccccc23)NC1=S` (stereo not drawn) [Necrostatin-1], the cell viability in experiment [1] was determined as 106 ± 9.9%; in experiment [2] it was 93.4 ± 10%.

`NCCCNc1ccc(Nc2nccc(Nc3cc(C4CC4)[nH]n3)n2)cc1`: the figures for the cell viability in experiment [1] and in experiment [2] were 94.71 ± 0.31% and 110 ± 7.2%, respectively.

Take `O=C(Nc1cccc(Cl)c1)Nc1ncc(CCNc2ncnc3ccsc23)s1` [SNS-314 Mesylate]: the cell viability in experiment [1] stood at 64.7 ± 13%; in experiment [2] it was 84.75 ± 0.26%.
